The full list was thinned out, with hits kept by preference.
miR122 inh = raises miR-122 sensor activity in Huh7 cells; activation, % at 12.5 µM; actives 0.14% (n = 340,000); Huh7 psiCHECK-miR122 Renilla luciferase sensor, 48 h;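 active = mean activation of 30% or more, with every replicate also reaching 30%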;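 note: 0% = median of neutral control wells and 100% = median of positive control wells; higher luciferase signal means stronger suppression of miR-122 activity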
An asterisk follows results filed as active.

SMILES | miR122 inh
COC(=O)C1=C(C)N=C2SC(C#N)=C(N)N2C1c1cc(OC)c(OC)c(OC)c1 (configuration not stated) | 38*
COc1cccc(-c2ccc3c(c2)O[C@@H](CN(C)CC2CC2)[C@@H](C)CN([C@@H](C)CO)S3(=O)=O)c1 | 4
C[C@H]1CN([C@@H](C)CO)S(=O)(=O)c2ccc(C#Cc3cccnc3)cc2O[C@H]1CN(C)C(=O)C1CC1 | -6
COc1cccc(C#Cc2ccc3c(c2)O[C@H](CN(C)C(C)=O)[C@@H](C)CN([C@H](C)CO)S3(=O)=O)c1 | -13
C[C@@H]1CN([C@@H](C)CO)C(=O)c2cc(-c3cccc(C(=O)N(C)C)c3)cnc2O[C@@H]1CN(C)S(=O)(=O)c1ccc(F)cc1 | 2
CCC(=O)Nc1ccc2c(c1)OC[C@H](C)N(C(=O)c1ccccc1F)C[C@@H](C)[C@@H](OC)CN(C)C2=O | -3
CCC(=O)Nc1ccc(S(=O)(=O)NCCc2ccccc2)cc1 | -111
CCC(=O)N(C)C[C@@H]1Oc2ncc(C#Cc3ccccc3OC)cc2C(=O)N([C@H](C)CO)C[C@H]1C | 6
CO[C@H]1CN(C)C(=O)c2cc(NS(=O)(=O)c3ccccc3)ccc2OC[C@H](C)N(C)C[C@H]1C | -1
CC(C)NC(=O)N(C)C[C@@H]1Oc2cc(C3=CCCCC3)ccc2S(=O)(=O)N([C@H](C)CO)C[C@H]1C | -4
CCC(=O)N1[C@H](CN(C(C)C)S(C)(=O)=O)[C@@H](c2ccccc2)[C@@H]1CO | 92*
COc1ccc(NC(=O)N2CCCCN3[C@@H](CO)[C@H](c4ccc(C#CCC(C)C)cc4)[C@@H]3C2)cc1 | 33*
COc1cccc(CN(C(=O)Cc2c[nH]c3ccccc23)C(C(=O)NC2CCCCC2)c2cccs2)c1 (configuration not stated) | -240
C[C@H]1CN([C@@H](C)CO)S(=O)(=O)c2ccc(-c3ccc(F)cc3)cc2O[C@@H]1CN(C)C(=O)C1CCOCC1 | -19
C[C@H](CO)N1C[C@H](C)[C@@H](CN(C)CC2CCCCC2)Oc2c(NC(=O)C3CC3)cccc2C1=O | -114
COc1cc(/C=N/Nc2nc(Nc3ccc(C)cc3)nc(-n3nc(C)cc3C)n2)cc(OC)c1OC | 47*
CCC(=O)N1C[C@H](C)[C@@H](OC)CN(C)C(=O)c2ccc(NC(=O)C3CCCCC3)cc2OC[C@H]1C | -2
C[C@H](CO)N1C[C@H](C)[C@H](CN(C)C(=O)Nc2ccccc2)Oc2cc(C#Cc3ccccc3)ccc2S1(=O)=O | -9
C[C@@H]1CN([C@@H](C)CO)C(=O)c2cc(C#Cc3ccc(F)cc3)cnc2O[C@H]1CN(C)CC1CCOCC1 | 6
CN1C(=O)c2cc(NC(=O)Cc3cccs3)ccc2OC[C@@H]2O[C@H](CC(=O)NCc3ccc(-c4ccccc4)cc3)CC[C@@H]21 | -188
CC(C)CC#Cc1ccc2c(c1)O[C@H](CN(C)C(=O)C1CCOCC1)[C@@H](C)CN([C@@H](C)CO)S2(=O)=O | 19
CC(C)CC#Cc1ccc2c(c1)O[C@H](CN(C)C(=O)NC1CCCC1)[C@@H](C)CN([C@@H](C)CO)S2(=O)=O | -30
Cc1ccc(S(=O)(=O)N(C)C[C@H]2Oc3cc(C#CC4CCCC4)ccc3S(=O)(=O)N([C@@H](C)CO)C[C@H]2C)cc1 | -61
C[C@H](CO)N1C[C@H](C)[C@@H](CN(C)C)Oc2cc(-c3ccc(C(=O)N(C)C)cc3)ccc2S1(=O)=O | 1
CO[C@H]1CN(C)C(=O)c2cc(NC(=O)c3ccc(F)cc3)ccc2OC[C@@H](C)N(C)C[C@H]1C | -3
SMILES | miR122 inh
C[C@@H]1CN([C@@H](C)CO)C(=O)c2cc(-c3cccc(C(=O)N(C)C)c3)cnc2O[C@@H]1CN(C)C(=O)Cc1ccccn1 | 0
Cc1ccccc1-c1cnc2c(c1)C(=O)N([C@H](C)CO)C[C@@H](C)[C@H](CN(C)C(=O)c1ccccc1)O2 | 4
COCC#Cc1ccc2c(c1)O[C@H](CN(C)C(=O)COC)[C@@H](C)CN([C@H](C)CO)S2(=O)=O | 1
CCCNC(=O)N(C)C[C@@H]1Oc2ncc(C#C[C@H](C)O)cc2C(=O)N([C@@H](C)CO)C[C@@H]1C | -2
COc1ccc(S(=O)(=O)Nc2cccc3c2O[C@@H](CN(C)Cc2ccc(C(F)(F)F)cc2)[C@H](C)CN([C@H](C)CO)C3=O)cc1 | -102
COCC#Cc1ccc2c(c1)O[C@H](CN(C)C(=O)C1CCCCC1)[C@@H](C)CN([C@H](C)CO)S2(=O)=O | -12
COCC(=O)N(C)C[C@@H]1Oc2cc(C#CC3CC3)ccc2S(=O)(=O)N([C@@H](C)CO)C[C@H]1C | -1
COc1cccc(-c2cnc3c(c2)C(=O)N([C@H](C)CO)C[C@H](C)[C@@H](CN(C)CC2CCOCC2)O3)c1 | 5
C[C@@H]1CN([C@H](C)CO)S(=O)(=O)c2ccc(C3=CCCC3)cc2O[C@@H]1CN(C)C(=O)C1CCOCC1 | 34*
C[C@H]1CN([C@@H](C)CO)S(=O)(=O)c2ccc(C#Cc3cccnc3)cc2O[C@@H]1CN(C)C(=O)C1CC1 | -15
CCC(=O)N(C)C[C@H]1Oc2cc(C#Cc3cccnc3)ccc2S(=O)(=O)N([C@@H](C)CO)C[C@@H]1C | -22
COc1ccc(C#Cc2ccc3c(c2)O[C@H](CN(C)C)[C@H](C)CN([C@@H](C)CO)S3(=O)=O)cc1 | 4
COc1cccc(NC(=O)N(C)C[C@H]2Oc3cc(-c4cccc(C(=O)N(C)C)c4)ccc3S(=O)(=O)N([C@@H](C)CO)C[C@@H]2C)c1 | -44
C[C@H](CO)N1C[C@H](C)[C@H](CN(C)C(=O)CC2CC2)Oc2cc(-c3ccccc3)ccc2S1(=O)=O | -10
CC(OC(=O)c1cccc(S(=O)(=O)Nc2cccc(C(F)(F)F)c2)c1)C(=O)Nc1ccc2c(c1)OCCO2 (configuration not stated) | -101
C[C@H](CO)N1C[C@H](C)[C@@H](CN(C)S(=O)(=O)c2cccc(F)c2)Oc2ncc(C#CC3(O)CCCC3)cc2C1=O | 10
C[C@H]1CN([C@@H](C)CO)C(=O)c2cc(-c3ccccc3)cnc2O[C@@H]1CN(C)C(=O)Nc1ccc2c(c1)OCO2 | 1
CCCNC(=O)N(C)C[C@H]1Oc2ncc(C#CCC(C)C)cc2C(=O)N([C@@H](C)CO)C[C@H]1C | -1
CO[C@H]1CN(C)C(=O)c2cc(NC(=O)Nc3ccc(Cl)c(Cl)c3)ccc2OC[C@H](C)NC[C@H]1C | 51*
CCC(=O)N(C)C[C@H]1Oc2cc(-c3cccnc3)ccc2S(=O)(=O)N([C@@H](C)CO)C[C@H]1C | 2
COc1ccc(-c2c(C(C)=O)c(C)nc3sc4c(c23)NC(c2ccccc2)NC4=O)cc1 (configuration not stated) | 36*
CC(C)C#Cc1ccc2c(c1)O[C@@H](CN(C)C(=O)CN(C)C)[C@H](C)CN([C@H](C)CO)S2(=O)=O | -3
COc1ccc(-c2c(C)nn3c(N)c(-c4ccccc4)cnc23)cc1OC | 45*
CCC(=O)N(C)C[C@H]1Oc2ncc(C#Cc3ccc(OC)cc3)cc2C(=O)N([C@@H](C)CO)C[C@H]1C | 0
C[C@H]1CN([C@@H](C)CO)C(=O)c2cc(C#CCc3ccccc3)cnc2O[C@H]1CN(C)C(=O)C1CCCCC1 | 2

Source: PubChem BioAssay (Broad Institute)
